Where “and” joins values, the source holds several entries; their conditions need not be identical. Identical values can stand only once. Out of some 5,500 compounds screened, about 2,000 (36%) were called active. Not shown: some 18% with an inconclusive outcome. Rule as the data show it: active = normalized growth mostly below about 0.91 (no sharp cut-off); inconclusive = no clear call, values can overlap the other calls; inactive = mostly above about 0.92. This is one part of the list.
Assay: chemical genetic growth profiling, strain panel (AID 1159580);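 also: tested at 20 µM; growth read once vehicle control cultures reached saturation at 30 °C; 1 = growth at the plate median or of vehicle wells; lower values mean less growth of the strain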
Settings: S. cerevisiae deletion strains, growth OD

Measured: normalized growth

Oc1cccc(O)c1
inactive: locus YAL013W, strain DEP1, hits give low values 1.01 | locus YAL021C, strain ccr4, hits give low values 0.951 | locus YAL026C, strain drs2, hits give low values 0.966 | locus YAL030W, strain snc1, hits give low values 0.981 | locus YBL061C, strain skt5, hits give low values 0.981 | locus YBR009C, strain hhf1, hits give low values 0.981 | locus YBR021W, strain FUR4, hits give low values 1.02 | locus YBR023C, strain chs3, hits give low values 0.975 | locus YBR171W, strain sec66, hits give low values 0.983 | locus YBR229C, strain ROT2, hits give low values 1.01 | locus YBR231C, strain swc5, hits give low values 0.99 | locus YBR279W, strain paf1, hits give low values 1 | locus YCL011C, strain gbp2, hits give low values 0.938 | locus YCL016C, strain dcc1, hits give low values 0.956 | locus YCL029C, strain bik1, hits give low values 0.987 | locus YCL061C, strain MRC1, hits give low values 0.95 | locus YCL069W, strain vba3, hits give low values 0.978 | locus YCR088W, strain abp1, hits give low values 0.981 | locus YDL005C, strain med2, hits give low values 0.977 | locus YDL035C, strain GPR1, hits give low values 1.01 | locus YDL040C, strain nat1, hits give low values 0.99 | locus YDL074C, strain BRE1, hits give low values 1.01 | locus YDL101C, strain DUN1, hits give low values 1 | locus YDL134C, strain PPH21, hits give low values 0.999 | locus YDL185W, strain tfp1, hits give low values 0.974 | locus YDL192W, strain arf1, hits give low values 0.987 | locus YDR001C, strain nth1, hits give low values 0.957 | locus YDR069C, strain doa4, hits give low values 0.976 | locus YDR101C, strain arx1, hits give low values 0.981 | locus YDR137W, strain rgp1, hits give low values 0.942 | locus YDR150W, strain NUM1, hits give low values 1.01 | locus YDR159W, strain sac3, hits give low values 0.953 | locus YDR162C, strain NBP2, hits give low values 1 | locus YDR195W, strain ref2 0.993 | locus YDR297W, strain sur2, hits give low values 0.989 | locus YDR318W, strain mcm21, hits give low values 0.985 | locus YDR334W, strain swr1, hits give low values 0.969 | locus YDR335W, strain msn5, hits give low values 0.983 | locus YDR388W, hits give low values 0.986 | locus YDR392W, strain spt3, hits give low values 0.872 | locus YDR502C, strain sam2, hits give low values 0.984 | locus YEL003W, strain gim4, hits give low values 0.985 | locus YEL037C, strain rad23, hits give low values 0.977 | locus YEL061C, strain CIN8 (second series), hits give low values 0.972 | locus YEL061C, strain CIN8, hits give low values 1 | locus YER015W, strain faa2, hits give low values 0.981 | locus YER016W, strain bim1, hits give low values 0.982 | locus YER110C, hits give low values 0.984 | locus YER111C, strain swi4, hits give low values 0.981 | locus YER155C, strain BEM2 (second series), hits give low values 0.973 | locus YER155C, strain BEM2, hits give low values 1 | locus YER167W, strain BCK2, hits give low values 1.01 | locus YFR010W, strain ubp6, hits give low values 0.966 | locus YGL078C, strain dbp3, hits give low values 0.987 | locus YGL086W, strain mad1, hits give low values 0.994 | locus YGL167C, strain pmr1, hits give low values 0.984 | locus YGL173C, strain kem1, hits give low values 0.996 | locus YGL227W, strain vid30, hits give low values 0.981 | locus YGL240W, strain doc1, hits give low values 1.01 | locus YGL248W, strain PDE1, hits give low values 1.01 | locus YGL253W, strain hxk2, hits give low values 0.962 | locus YGR135W, strain pre9, hits give low values 0.986 | locus YGR252W, strain gcn5, hits give low values 0.974 | locus YHR013C, strain ard1, hits give low values 0.947 | locus YHR027C, strain rpn1, hits give low values 0.985 | locus YHR030C, strain SLT2, hits give low values 1.01 and 1.03 | locus YHR079C, strain IRE1 (second series), hits give low values 0.987 | locus YHR079C, strain IRE1, hits give low values 1.05 | locus YHR094C, strain hxt1, hits give low values 0.993 | locus YHR129C, strain ARP1, hits give low values 1.02 | locus YHR142W, strain chs7, hits give low values 0.954 | locus YHR200W, strain rpn10, hits give low values 0.987 | locus YIL066C, strain RNR3, hits give low values 0.999 | locus YIL073C, strain SPO22, hits give low values 0.993 | locus YIL125W, strain kgd1, hits give low values 0.986 | locus YIR030C, strain dcg1, hits give low values 0.991 | locus YJL092W, strain hpr5, hits give low values 0.963 | locus YJL095W, strain BCK1 (second series), hits give low values 0.987 | locus YJL095W, strain BCK1, hits give low values 1.02 and 0.997 | locus YJL115W, strain asf1, hits give low values 0.978 | locus YJL129C, strain trk1, hits give low values 0.974 | locus YJL134W, strain LCB3, hits give low values 1.01 | locus YJL154C, strain vps35, hits give low values 0.977 | locus YJL164C, strain tpk1, hits give low values 0.947 | locus YJL166W, strain qcr8, hits give low values 1 | locus YJL168C, strain set2, hits give low values 0.988 | locus YJL187C, strain SWE1 (second series), hits give low values 1.01 | locus YJL187C, strain SWE1, hits give low values 0.989 | locus YJR043C, strain POL32, hits give low values 1.01
